Results filed as inconclusive are left out. Activity calls are given as the source filed them. Calls follow the shape of the dose curve; as a rule, active = well fitted cell-killing curve with a large enough effect; inconclusive = small, poorly fitted or top-dose-only effect; inactive = no such curve, though single readings can be large or run the other way.
Potency is read from the fitted curve at half-maximal effect.

A short description of this test: qHTS of pediatric cancer cell lines to identify multiple opportunities for drug repurposing: Primary screen for OHS-50 cells (AID 1347103). Also: nearly all actives have a fitted effect of over 40% in size. The conditions noted are these: OHS-50 osteosarcoma viability, CellTiter-Glo luminescence, 48 h; series mostly up to 57.3 µM; activity change, negative = cytotoxic: at the top concentration. The source says:
Drug repurposing or repositioning has been offered as a strategy for drug development in oncology programs. This approach has special potential for childhood cancers and other rare or orphan diseases, where the expected return on new drug development has been a disincentive to pharmaceuticals.
In this project we exploit the poly-pharmacology of drugs to discover new indications via phenotypic screening of a panel of 19 well-characterized cell lines derived from solid tumors seen in children and adolescents. The goal is to identify approved drugs with previously unrecognized anticancer properties that has the potential to reveal new mechanisms and biological processes involved in carcinogenesis or drug resistance. We employed a titration-based paradigm (quantitative high-throughput screening or qHTS), where all compounds were tested at multiple concentrations for their effect on cell viability. Concentration-response curves (CRCs) were derived directly from the primary screen, and both potency and efficacy values were used to identify compounds with robust bioactivity profiles. We screened the NIH Chemical Genomics Center (NCGC) Pharmaceutical Collection (NPC) and Mechanism Interrogation Plate (MIPE) small molecule collections of approved and investigational compounds against these cell lines; and measured metabolically active cells after 48 hours of compound treatment as a proxy for cell viability.
Assay Submitter: Nathalia J. Martinez, National Center for Advancing Translational Sciences, National Institutes of Health, Rockville, MD, USA; email: natalia.martinez@nih.gov
[1] Shen, M et al. Quantitative high-throughput phenotypic screening of pediatric cancer cell lines identifies multiple opportunities for drug repurposing. Oncotarget 2017 Dec 19;9(4):4758-4772. PMID 29435139.
The cells were obtained from University of North Carolina (UNC), Pediatric Preclinical Testing Program (PPT), and Coriell Institute (CI).
qHTS cell viability assay:
Cells were assayed in growth media at a density of 500-1,000 cells/well. Five microliters of cells were dispensed into 1,536-well, white, solid-bottom, TC-treated plates (Greiner Bio One) using a multidrop dispenser and incubated at 37 degrees C, 5% CO2, under a humidified atmosphere for 5 hours. Twenty-three nanoliters of compounds and controls (neutral control DMSO or positive control bortezomib at final concentration of 2.3 µM) were subsequently transferred by Kalypsys pintool. For primary screens, the MIPE collection was tested at 11-point dilutions (final concentrations range from 0.78 nM to 46 µM) and the NPC collection at 8-point dilutions (final concentrations range from 0.59 nM to 46 µM). Compounds tested in follow-up screens were assayed at 11-point dilutions. Cells were incubated for 48 hours, followed by addition of 3 µL of CellTiter-Glo (Promega). After a 15 min incubation at room temperature, samples were analyzed for luminescence intensity using a ViewLux High-throughput CCD imager equipped with clear filters.
In the case of `CCOP(=S)(OCC)O/N=C(\C#N)c1ccccc1`, the “activity change, negative = cytotoxic” value was 4.8% (inactive).

`CC(C)(C)OC(=O)c1ncn2c1[C@@H]1CCCN1C(=O)c1c(Br)cccc1-2`: the “activity change, negative = cytotoxic” value is 28% (inactive).

Consider `COP(=S)(OC)Oc1ccc(S(N)(=O)=O)cc1`, for which the “activity change, negative = cytotoxic” value was 13.2% (inactive).

For `CCOC(=O)C(c1c(O)c2ccccc2oc1=O)c1c(O)c2ccccc2oc1=O`, the “activity change, negative = cytotoxic” value is 44.8% (inactive).

In the case of `COP(=O)(OC)C(O)C(Cl)(Cl)Cl` (stereo not given), the “activity change, negative = cytotoxic” value was 18.7% (inactive).

With `C[C@@H]1CC[C@H]2[C@@H](C)C(=O)O[C@@H]3O[C@@]4(C)CC[C@@H]1[C@]32OO4`, the “activity change, negative = cytotoxic” value is -17.7% (inactive).

On to `Nc1ccc(N)cc1`, for which the “activity change, negative = cytotoxic” value is 6.04% (inactive).

On to `CCOC(=O)c1ncn2c1CN(C)C(=O)c1c(I)cccc1-2`, for which the “activity change, negative = cytotoxic” value was 3.61% (inactive).

As to `C[C@@H]1CN(C2CCC(C#N)(c3ccc(F)cc3)CC2)CC[C@]1(C(=O)O)c1ccccc1` (stereo not given in full), the “activity change, negative = cytotoxic” value is 12.4% (inactive).

For the compound `C=CCN1CC[C@]23CCCC[C@H]2[C@H]1Cc1ccc(O)cc13`, the “activity change, negative = cytotoxic” value is -19.5% (inactive).

As for `COc1cc(N)c(Cl)cc1C(=O)NC1CN2CCC1CC2` (stereo not given), the “activity change, negative = cytotoxic” value is -15% (inactive).

Consider `CCc1cc(OC)c(C[C@H](C)N)cc1OC`, for which the “activity change, negative = cytotoxic” value was -30.6% [at 116 µM] (inactive).

As for `CNC(C)Cc1ccccc1OC` (stereo not given), the “activity change, negative = cytotoxic” value is -19% (inactive).

`c1cc2c(c(N3CCNCC3)c1)OCCO2`: the “activity change, negative = cytotoxic” value was -6.77% (inactive).

With `Oc1ccc([C@H]2CNCc3c2ccc(O)c3O)cc1O`, the “activity change, negative = cytotoxic” value was -9.48% (inactive).

Turning to `Clc1ccc(C(OCCN2CCCCC2)c2ccccc2)cc1` (stereo not given), the Potency was 19.5 µM (active).

For the compound `O=C(O)c1nn(Cc2ccc(Cl)cc2Cl)c2ccccc12`, the Potency entry is “inactive”.

For `CCC1(c2ccccc2)CCC(=O)NC1=O` (stereo not given), the “activity change, negative = cytotoxic” value is 8.93% (inactive).

Take `CC1=C2[C@H]3OC(=O)[C@@H](C)[C@@H]3CC[C@@]2(C)C=CC1=O`: the “activity change, negative = cytotoxic” value is -15.9% (inactive).

For `Nc1ccccc1C(=O)OCC(O)CO` (stereo not given), the “activity change, negative = cytotoxic” value is 19.4% (inactive).

Turning to `NC(=O)CN1CCCC1=O`, the “activity change, negative = cytotoxic” value is 20.3% (inactive).

In the case of `O=c1[nH]c2cc(Cl)ccc2n1C1CCNCC1`, the “activity change, negative = cytotoxic” value is 8.06% (inactive).

Consider `Cc1c(Cl)c(=O)oc2cc(OP(=O)(OCCCl)OCCCl)ccc12`, for which the “activity change, negative = cytotoxic” value is 38.1% (inactive).

On to `Oc1c(Br)cc(Br)cc1Br`, for which the “activity change, negative = cytotoxic” value was 12.2% (inactive).

For `Clc1ccc(CSC(Cn2ccnc2)c2ccc(Cl)cc2Cl)cc1` (stereo not given), the Potency is 27.6 µM (active).

On to `O=C(CCCCl)c1ccc(F)cc1`, for which the “activity change, negative = cytotoxic” value was 9.53% (inactive).

Regarding `CC(C)NCC(O)c1ccc(N)c(C#N)c1` (stereo not given), the “activity change, negative = cytotoxic” value is 12.8% (inactive).

For `CN(C)C(=O)Oc1cc(OC(=O)N(C)C)cc(C(O)CNC(C)(C)C)c1` (stereo not given), the “activity change, negative = cytotoxic” value is -9.74% (inactive).

`CN(C)CCc1c[nH]c2cccc(O)c12`: the “activity change, negative = cytotoxic” value was 22% [at 116 µM] (inactive).

`O=c1n(Cl)c(=O)n(Cl)c(=O)n1Cl`: the “activity change, negative = cytotoxic” value is 9.93% (inactive).

Consider `Cc1ccc([N+](=O)[O-])[c]2c1[O][Hg]2`, for which the Potency is 0.55 µM (active).

`Cc1nnc2n1-c1sc(CCC(=O)N3CCOCC3)cc1C(c1ccccc1Cl)=NC2`: the “activity change, negative = cytotoxic” value was 4.1% (inactive).

Turning to `CCCCC1C(=O)NC(=O)N(C2CCCCC2)C1=O` (stereo not given), the “activity change, negative = cytotoxic” value is 5.85% (inactive).

On to `Sc1ccccc1Cl`, for which the “activity change, negative = cytotoxic” value was -3.3% (inactive).

Take `C1CN2CCC1CC2`: the “activity change, negative = cytotoxic” value is 11.7% (inactive).

Take `CN(C)CCc1c[nH]c2ccc(O)cc12`: the “activity change, negative = cytotoxic” value is -11.9% [at 116 µM] (inactive).

On to `C[C@]12CC[C@H]3[C@@H](CC=C4C[C@@H](O)CC[C@@]43C)[C@@H]1CC[C@@H]2O`, for which the “activity change, negative = cytotoxic” value was 1.24% (inactive).

Turning to `C[C@]12CC[C@H]3[C@@H](CCC4=CC(=O)CC[C@@]43C)[C@@H]1CC[C@@H]2C(=O)O`, the “activity change, negative = cytotoxic” value was 9.65% (inactive).

For `N#Cc1nn(-c2c(Cl)cc(C(F)(F)F)cc2Cl)c(N)c1S(=O)C(F)(F)F` (stereo not given), the Potency is 24.6 µM (active).

With `Cc1ccc(N=CN(C)C=Nc2ccc(C)cc2C)c(C)c1`, the “activity change, negative = cytotoxic” value is 14.4% (inactive).

The values above are taken from PubChem BioAssay (NCATS).
